Among the data in PubChem BioAssay AID2184 (The Scripps Research Institute Molecular Screening Center, 2009) are inhibition values, retold here.

For orientation: inhibition means the drop in the measured response relative to a control, in per cent.

Molecules are shown by their SMILES. This is one part of the list. A number with no mark means an inactive call. Calls of active or inactive are those of the source. No stated cut-off is given here; in the data, active means inhibition above about 0.66%; inactive means the rest.

Beta-lactamase TEM (Escherichia coli), sequence (P62593 whole entry, looked up): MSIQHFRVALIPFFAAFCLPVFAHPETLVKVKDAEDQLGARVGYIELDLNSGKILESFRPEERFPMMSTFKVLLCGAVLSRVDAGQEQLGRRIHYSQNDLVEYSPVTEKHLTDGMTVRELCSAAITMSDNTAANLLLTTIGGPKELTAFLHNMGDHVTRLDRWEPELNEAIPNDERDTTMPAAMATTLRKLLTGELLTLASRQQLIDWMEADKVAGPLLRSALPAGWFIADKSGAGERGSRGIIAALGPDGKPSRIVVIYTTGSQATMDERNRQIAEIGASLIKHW

This test addresses Beta-lactamase TEM (Escherichia coli) (UniProt P62593). The experiment in a line: TEM-1 inhibition (serine beta-lactamase), epi-absorbance biochemical counter-screen, VIM-2/IMP-1 inhibitor project (AID 2184). As to conditions: TEM-1 beta-lactamase, nitrocefin absorbance inhibition; at 5.6 µM; active compounds read high. For orientation: The purpose of a counterscreen is to sort out artefacts and off-target activity.
With `Cc1cc2nc3c(=O)n(Cc4ccccc4)c(=O)[nH]c3nc2cc1N`, the inhibition is 30.2% (active).

With `NC(=O)c1ccc(NC(=O)COC(=O)c2c3c(nc4ccccc24)/C(=C\c2ccc4c(c2)OCO4)CCC3)cc1`, the inhibition is -4.26%.

On to `Oc1ccc2ccc3cccc[n+]3c2c1`, for which the inhibition is 25.5% (active).

In the case of `Cc1nn(C)cc1N1C(=O)c2cccc3c(N)ccc(c23)C1=O`, the inhibition was 43.9% (active).

Turning to `CCC(=C/c1sc2ccc3ccccc3c2[n+]1C)/C=C1\Sc2ccc3ccccc3c2N1C`, the inhibition was -0.12%.

Turning to `CN1C(=O)c2cccc3c(N)ccc(c23)C1=O`, the inhibition was 49.7% (active).

Take `COc1cc(/C=C2/SC(=S)N(Cc3ccccc3)C2=O)cc(OC)c1O`: the inhibition is 12.7% (active).

For `Nc1c(C(=O)c2cccs2)sc2nsc(SCCN3CCCCC3)c12`, the inhibition is 23.4% (active).

`C/C(=N\Nc1ccc(S(N)(=O)=O)cc1[N+](=O)[O-])c1cccs1`: the inhibition was 1.6% (active).

Turning to `NS(=O)(=O)c1ccc(NC(=O)COC(=O)c2c3c(nc4ccccc24)/C(=C\c2ccc4c(c2)OCO4)CCC3)cc1`, the inhibition is -4.87%.

With `c1ccc(-c2nccc(-c3ccc(-n4cnc5ccccc54)cc3)n2)nc1`, the inhibition was -3.39%.
